In PubChem BioAssay (NCATS):
Records with an inconclusive call do not appear. The source made the active and inactive calls. Unless noted, how the calls were made is not given here.

What was measured:
[1] = qHTS profiling of the MIPE4 collection as inhibitors of Plasmodium falciparum (3D7) proliferation (AID 743344);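 further: scaled between DMSO vehicle wells and 0.29 µM artemisinin as full inhibition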; settings: P. falciparum 3D7 in erythrocytes, SYBR Green DNA fluorescence, 72 h; at 28.5 µM unless noted
Method in brief: (§1)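 Erythrocytes infected with P. falciparum (0.3% parasitemia, 2.5% hematocrit) incubated with compounds 72 h at 37 C, 5% CO2. Lysis with saponin/Triton buffer containing SYBR Green I, overnight at room temperature in the dark; DNA fluorescence (485/535 nm) normalised to 0.29 uM artemisinin and DMSO.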

[2] = qHTS profiling of the MIPE4 collection as inhibitors of Plasmodium falciparum (DD2) proliferation (AID 743345); settings: P. falciparum Dd2 in erythrocytes, SYBR Green DNA, 72 h; at 28.5 µM unless noted
Method in brief: as §1

[3] = qHTS profiling of the MIPE4 collection as inhibitors of Plasmodium falciparum (DD2) proliferation (Rep 2) (AID 743346); settings: P. falciparum Dd2 in erythrocytes, SYBR Green DNA, 72 h; at 28.5 µM unless noted
Method in brief: as §1

[4] = qHTS profiling of the MIPE4 collection as inhibitors of Plasmodium falciparum (HB3) proliferation (AID 743347);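 further: plate controls were DMSO vehicle wells for no effect and artemisinin wells for full effect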; settings: P. falciparum HB3 in erythrocytes, SYBR Green DNA, 72 h; at 28.5 µM unless noted
Method in brief: as §1

[5] = High-throughput drug toxicity screening in the BPDCN cell line Gen2.2 (AID 1224824); settings: Gen2.2 BPDCN cells; at 45.8 µM (top of the series) unless noted;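 further: cells exposed to compounds for 48 h before reading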
Method in brief: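 Gen2.2 cells, 500 per well in phenol red-free RPMI with 10% FBS, exposed to compounds 48 h at 37 C, 5% CO2; viability by CellTiter-Glo luminescence. Percent activity scaled to DMSO (100%) and 9.2 uM bortezomib final (0%).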

[6] = High-throughput drug toxicity screening in the BPDCN cell line Cal-1 (AID 1224825); settings: Cal-1 BPDCN cell viability, qHTS; at 45.8 µM (top of the series) unless noted
Method in brief: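 Exponentially growing Cal-1 cells, 500 per well in phenol red-free RPMI with 10% FBS, were exposed to compounds for 48 h at 37 °C, 5% CO2. Viability was read by CellTiter-Glo luminescence and normalised to DMSO (100%) and 9.2 uM bortezomib (0%).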

[7] = qHTS assay for measurement of the activity of small molecule inhibitors on Zika virus induced Caspase-3 activity in human iPSC derived neural progenitor cells (hNPCs) (AID 1224857; active means well fitted curve in the direction sought with a large enough effect; an effect the other way counts as inactive or inconclusive; further: % of control where 0% means no effect; nearly all actives have a fitted effect of over 65% in size); settings: hNPCs ZIKV-induced caspase-3/7, Caspase-Glo luminescence, 6 h; series mostly up to 45.7 µM
Method in brief: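 Values are percent inhibition of virus-induced caspase-3/7 signal, scaled between uninfected cells and ZIKV-infected cells. Infection used 2 FFU/cell for 6 h after 1 h compound exposure.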

[8] = qHTS assay for measurement of the activity of small molecule inhibitors on Zika virus induced Caspase-3 activity in human astrocytoma cells (AID 1224859; active means well fitted curve in the direction sought with a large enough effect; an effect the other way counts as inactive or inconclusive;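 further: plate controls were ZIKV-infected untreated cells for no effect and uninfected cells for full effect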); settings: SNB-19 ZIKV-induced caspase-3/7, luminescence, 6 h; series mostly up to 45.7 µM
Method in brief: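 Compound added 1 h pre-infection; ZIKV 2 FFU/cell on SNB-19 cells, 6 h, 37 C/5% CO2. Caspase-Glo 3/7 luminescence; values as % inhibition of ZIKV-induced caspase activity.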

[9] = qHTS Screen of the MIPE 4.0 Collection Against Ewings Sarcoma (TC71) (AID 1259253; active means well fitted curve in the direction sought with a large enough effect; an effect the other way counts as inactive or inconclusive; further: nearly all actives have a fitted effect of over 40% in size; further: potency means the concentration at half of the fitted maximal effect); settings: TC71 Ewing sarcoma viability, CellTiter-Glo, 48 h; series mostly up to 45.8 µM
Method in brief: (§2)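 Compound titrations go onto adherent log-phase cells 4 h after seeding, incubate 48 h at 37C, then CellTiter-Glo luminescence reports viability relative to DMSO and cell-free controls.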

[10] = qHTS Screen of the MIPE 4.0 Collection Against Ewings Sarcoma (EW8) (AID 1259255; active means well fitted curve in the direction sought with a large enough effect; an effect the other way counts as inactive or inconclusive; further: nearly all actives have a fitted effect of over 35% in size; further: potency means the concentration at half of the fitted maximal effect;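 on viability: 100% = DMSO-treated cells and 0% = medium-only wells without cells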); settings: EW8 Ewing sarcoma viability, CellTiter-Glo, 48 h; series mostly up to 45.8 µM
Method in brief: as §2

[11] = qHTS Screen of the MIPE 4.0 Collection Against Ewings Sarcoma (TC32) (AID 1259256; active means well fitted curve in the direction sought with a large enough effect; an effect the other way counts as inactive or inconclusive; further: nearly all actives have a fitted effect of over 45% in size; further: potency means the concentration at half of the fitted maximal effect); settings: TC32 Ewing sarcoma viability, CellTiter-Glo, 48 h; series mostly up to 45.8 µM
Method in brief: as §2

[12] = qHTS Screen of the MIPE 4.0 Collection Against Ewings Sarcoma (RDES) (AID 1259252; active means well fitted curve in the direction sought with a large enough effect; an effect the other way counts as inactive or inconclusive;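 further: 100% = DMSO-treated cells and 0% = medium-only wells without cells; nearly all actives have a fitted effect of over 35% in size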); settings: RD-ES Ewing sarcoma viability, CellTiter-Glo, 48 h; series mostly up to 45.8 µM
Method in brief: as §2

[13] = qHTS assay to identify small molecule inhibitors of chordoma cells - UCH-1 (AID 1259355; active means well fitted curve in the direction sought with a large enough effect; an effect the other way counts as inactive or inconclusive; further: on the % scale 0 is the no-effect control and ±100 the full control effect; nearly all actives have a fitted effect of over 55% in size); settings: UCH-1 chordoma viability, CellTiter-Glo, 48 h, combination, with auranofin plus four topoisomerase inhibitors; series mostly up to 46.1 µM
Method in brief: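 Luminescent ATP read-out (CellTiter-Glo, 30min at room temperature) measured viability of UCH-1 cells exposed for 48hr to test drugs at 15 concentrations, co-dosed with a five-agent combination of auranofin, camptothecin, doxorubicin, rubitecan and topotecan.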

[14] = qHTS assay to identify small molecule inhibitors of chordoma cells - UCH-2 (AID 1259356; active means well fitted curve in the direction sought with a large enough effect; an effect the other way counts as inactive or inconclusive; further: on the % scale 0 is the no-effect control and ±100 the full control effect); settings: UCH-2 chordoma viability, CellTiter-Glo ATP luminescence, 48 h; series mostly up to 46.1 µM
[15] = qHTS profiling for inhibitors of Plasmodium falciparum (DD2) proliferation (AID 743323); settings: lower = more inhibition; at 28.7 µM (top of the series) unless noted
Method in brief: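 Parasite proliferation measured via DNA-dye fluorescence, as uninfected erythrocytes lack DNA. Cultures at 0.3% parasitemia and 2.5% hematocrit incubated 72 h with compound; signal scaled between vehicle and 0.29 uM artemisinin wells.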

[16] = qHTS profiling for inhibitors of Plasmodium falciparum (HB3) proliferation (AID 743324; active means well fitted curve in the direction sought with a large enough effect; an effect the other way counts as inactive or inconclusive;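 further: 100% = DMSO vehicle wells and 0% = artemisinin-treated control wells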); settings: Plasmodium falciparum HB3 blood-stage proliferation; at 28.7 µM (top of the series) unless noted
Method in brief: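 P. falciparum HB3 grown in erythrocytes (0.3% parasitemia, 2.5% hematocrit final) with compound for 72 h at 37 C, 5% CO2. Parasite DNA detected by SYBR Green after saponin/triton lysis overnight; normalized to 0.29 uM artemisinin and DMSO.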

SMILES | parasite growth, % of DMSO control [1] [%] | parasite growth remaining, % of DMSO control (lower = more inhibition) [2] [%] | parasite growth, % of control (lower = inhibition) [3] [%] | growth, % of control [4] [%] | cell viability, % of control (lower = more cytotoxic) [5] [%] | viability (% of control) [6] [%] | Potency [7] | Potency [8] | Potency [9] | Potency [10] | Potency [11] | Potency [12] | outcome [13] | outcome [14] | activity, percent of control [15] [%] | remaining proliferation (% of control), lower = more inhibition [16] [%]
COc1nccc(-c2c(-c3ccc(F)cc3)ncn2C2CCC(O)CC2)n1 (stereo unspecified) | 42.3 | 80 | 52.5 | 28.5 | 192 | 43.4 | inactive | inactive | 14.8 µM (active) | inactive |  |  |  |  |  | 
OC(c1cc(C(F)(F)F)nc2c(C(F)(F)F)cccc12)C1CCCCN1 (stereo unspecified) | 11 | 9.36 | 23.2 | 61.8 | 9.36 | 7.54 | inactive | inactive | 20.9 µM (active) | 20.9 µM (active) | 26.4 µM (active) |  |  |  |  | 
N#Cc1c(N(CC(=O)O)CC(=O)O)sc(C(=O)O)c1CC(=O)O | 86.7 | 91.9 | 139 | 105 | 5.77 | 9.17 | inactive |  | inactive | inactive |  | inactive | inactive | inactive |  | 
CN(C)S(=O)(=O)c1ccc2c(c1)C(=Cc1cc3c([nH]1)CCCC3)C(=O)N2 | 22.9 | 22.5 |  | 8.5 | 119 | 35.3 | inactive | inactive | 9.35 µM (active) | 8.33 µM (active) | 3.72 µM (active) |  |  |  |  | 
CN1N=C(N)c2cn([C@@H]3O[C@H](COP(=O)(O)O)[C@@H](O)[C@@H]3O)c3ncnc1c23 | 82.4 |  | 67.6 | 98.6 | 199 | 76.2 | inactive | inactive | 7.43 µM (active) |  | 2.64 µM (active) |  |  |  |  | 
O=C(O)C1=CO[C@@H](O[C@@H]2O[C@H](CO)[C@H](O)[C@H](O)[C@H]2O)[C@@H]2C(CO)=CC[C@H]12 | 99.8 | 96.1 | 83.9 | 103 | 78.1 | 23.1 | inactive | inactive | 16.6 µM (active) | inactive | inactive |  |  |  |  | 
C=CCc1cccc(C=NNC(=O)CN2CCN(Cc3ccccc3)CC2)c1O | 38.6 | 23.3 | 19.3 | 97.7 | 67.9 | 11.1 | inactive | inactive | 4.69 µM (active) | 10.5 µM (active) | 7.43 µM (active) |  |  |  |  | 
CC(C)C[C@H](NC(=O)c1cc2ccccc2s1)C(=O)N1CCN(C(=O)[C@H](CO)NS(=O)(=O)c2ccc(Cl)cc2Cl)CC1 | 11.1 | 47.5 | 20.2 | 10.7 | 29.4 | 67 | inactive | inactive | 23.5 µM (active) |  | 23.5 µM (active) |  |  |  | 27.2 | 5.88
COc1ccc(Cn2ccc3ccc(C(=O)NO)cc32)cc1 | 4.8 |  | 8.17 | 3.68 | 250 | 19.7 | inactive | inactive | 13.2 µM (active) | 14.8 µM (active) | 11.8 µM (active) |  |  |  |  | 
CC(C)(OCc1nn(Cc2ccccc2)c2ccccc12)C(=O)O | 95.1 | 101 | 96.9 | 104 | 148 | 109 | inactive | inactive | 7.43 µM (active) | inactive |  |  |  |  |  | 
N=C1SC(=Cc2ccc(-c3ccc4c(c3)C(=O)NC4=O)o2)C(=O)N1c1ccc(Br)cc1 | 9.09 | 21.3 | 30.9 | 9.17 | 13.7 | 35.6 | inactive | inactive | 20.9 µM (active) |  | 18.7 µM (active) |  |  |  |  | 
O=c1cc(-c2ccc(O)c(O)c2)oc2cc(O)cc(O)c12 | 13 |  | 27.8 | 14 | 264 | 68.6 | inactive | inactive | inactive | inactive | inactive |  |  |  |  | 
